In PubChem BioAssay (NCATS):
Inconclusive results are not listed. The source made the active and inactive calls. Calls come from the whole dose curve; as a rule, active = well fitted curve in the direction sought with a large enough effect; inconclusive = small, poorly fitted or top-dose-only effect, or another doubt; inactive = no such curve, though single readings can be large or run the other way.

Molecular target: Ferritin light chain (Equus caballus) (UniProt P02791)
Test: qHTS Validation Assay for Identification of Novel General Anesthetics (AID 2323)
Conditions: horse apoferritin, anesthetic-site fluorescent probe displacement; series mostly up to 76.9 µM
Excerpt: Source: NIH Chemical Genomics Center [NCGC]
Assay Submitter: Roderic Eckenhoff, University of Pennsylvania
Screening Center PI: Christopher P. Austin, NIH
Probe Development: NIH Chemical Genomics Center [NCGC]
Anesthetic development has remained a largely empirical process. There are growing concerns about the cognitive effects of known general anesthetics and acceleration of the onset of neurodegenerative disease. The compounds' toxicity and multiple specific binding targets in the mammalian brain [4] has made them less attractive as drug leads. In this assay, a GABAergic mimetic model system, apoferritin and a profluorescent 1-aminoanthracene ligand (1-AMA), was used to construct a competitive binding assay for identification of novel general anesthetics. The assay was validated for 1-AMA using other known anesthetics, such as isoflurane (CID:3763) and propofol (CID: 4943), [6].
[1] S.L. Bianchi, T. Tran, C. Liu, S. Lin, Y. Li, J.M. Keller, R.G. Eckenhoff, and M.F. Eckenhoff, Brain and behavior changes in 12-month-old Tg2576 and nontransgenic mice exposed to anesthetics. Neurobiol Aging 29 (2008) 1002-10.
[2] Z. Xie, Y. Dong, U. Maeda, R.D. Moir, W. Xia, D.J. Culley, G. Crosby, and R.E. Tanzi, The inhalation anesthetic isoflurane induces a vicious cycle of apoptosis and amyloid beta-protein accumulation. J Neurosci 27 (2007) 1247-54.
[3] P. Honegger, and J.M. Matthieu, Selective toxicity of the general anesthetic propofol for GABAergic neurons in rat brain cell cultures. J Neurosci Res 45 (1996) 631-6.
[4] M.F. Eckenhoff, K. Chan, and R.G. Eckenhoff, Multiple specific binding targets for inhaled anesthetics in the mammalian brain. J Pharmacol Exp Ther 300 (2002) 172-9.
[5] C.A. Butts, J. Xi, G. Brannigan, A.A. Saad, S.P. Venkatachalan, R.A. Pearce, M.L. Klein, R.G. Eckenhoff, and I.J. Dmochowski, Identification of a fluorescent general anesthetic, 1-aminoanthracene. Proc Natl Acad Sci U S A 106 (2009) 6501-6.
[6] W.A. Lea, J. Xi, A. Jadhav, L. Lu, C.P. Austin, A. Simeonov, and R.G. Eckenhoff, A high-throughput approach for identification of novel general anesthetics. PLoS One 4 (2009) e7150.
Three uL of reagents (free 1-AMA (50% saturated solution of 1-aminoanthracene
in PBS) in columns 3, 4 as negative control and 1-AMA/apoferritin mixture (10 uM horse-spleen apoferritin in 50% saturated 1-aminoanthracene in PBS) in columns 1, 2, 5-48) was dispensed into 1536-well Greiner black assay plates. Compounds (23 nL) were transferred via Kalypsys pintool equipped with 1,536-pin array (10 nL slotted pins, V&P Scientific, San Diego, CA). Titration of the positive control, propofol, were delivered via pin transfer from separate control plates to the 2nd column of each assay plate. The starting concentration of the control, dissolved in DMSO, was at 160 mM, followed by two-fold dilution points in duplicate, for a total of 16 concentrations. The plates were incubated for 10 min at room temperature, and then read on an EnVision HTS multilabel reader (Perkin-Elmer, Waltham, MA) (end point read, 3 min/plate) using Fura2 BFP excitation filter (380 nm, bandwidth 10 nm) and fluorescein emission filter (535 nm, bandwidth 25 nm) set. A LANCE/DELFIA dichroic mirror with a cutoff wavelength at 400 nm was used to maximize signal accuracy and strength. Vehicle-only plates, with DMSO being pin-transferred to the entire column 5-48 compound area, were inserted uniformly at the beginning and the end of each library in order to monitor for and record any shifts in the background. Activity was computed as the normalized fluorescence response relative to free 1-AMA and 1-AMA/apoferritin complex values. Concentration-effect relationships were derived by using curve fitting algorithms developed in-house (http://ncgc.nih.gov/pub/openhts/). A four parameter Hill equation was fitted to the concentration-response data by minimizing the residual error between the modeled and observed responses.

Ferritin light chain (Equus caballus), sequence (P02791 2-175 limits assumed): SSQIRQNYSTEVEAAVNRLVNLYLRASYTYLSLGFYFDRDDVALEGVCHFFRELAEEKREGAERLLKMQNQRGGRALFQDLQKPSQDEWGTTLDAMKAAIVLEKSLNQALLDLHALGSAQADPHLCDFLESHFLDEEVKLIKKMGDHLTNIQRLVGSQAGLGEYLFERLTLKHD

Row | SMILES | outcome
1 | NCCc1ccc(O)cc1 | inactive
2 | CCC1(c2ccc(N)cc2)CCC(=O)NC1=O (configuration not stated) | inactive
3 | CC(C)(C)NCC(O)c1ccccc1Cl (configuration not stated) | inactive
4 | CC(C)N(CCC(C(N)=O)(c1ccccc1)c1ccccn1)C(C)C (configuration not stated) | inactive
5 | C=C(C)[C@H]1CN[C@H](C(=O)O)[C@H]1CC(=O)O | inactive
6 | C[C@]12CCC(=O)C=C1CC[C@@H]1[C@@H]2CC[C@]2(C)C(=O)CC[C@@H]12 | inactive
7 | O=C(CCCN1CCC2(CC1)C(=O)NCN2c1ccccc1)c1ccc(F)cc1 | inactive
8 | O=P1(N(CCCl)CCCl)NCCCO1 (configuration not stated) | inactive
9 | CCCCC/C=C\C/C=C\C/C=C\C/C=C\CCCC(=O)NCC(=O)O | inactive
10 | CC(NC(C)(C)C)C(=O)c1cccc(Cl)c1 (configuration not stated) | inactive
11 | CN1C(=O)CCS(=O)(=O)C1c1ccc(Cl)cc1 (configuration not stated) | inactive
12 | O=C(O)CCCc1ccc(N(CCCl)CCCl)cc1 | inactive
